ChEMBL document CHEMBL3988442, “University of Dundee, Small-Polar-MMV Screening Library” (2021)
Values joined by “and” are separate entries in the source; they are usually repeats but may differ in a detail not shown here. Equal entries are not always repeated. For some assays here: Entries with a potency or affinity are not part of this list.

How the values were obtained:
[1] = target: Protein translocase subunit SecA (Escherichia coli (strain K12)) (UniProt P10408); assay: Assay to Identify E. coli SecA ATPase Inhibitors; assay type: functional; set-up: scale not given: direction of the effect not stated beside the values; conditions: 30 µM
Chain of Protein translocase subunit SecA (Escherichia coli (strain K12)) (P10408 whole entry): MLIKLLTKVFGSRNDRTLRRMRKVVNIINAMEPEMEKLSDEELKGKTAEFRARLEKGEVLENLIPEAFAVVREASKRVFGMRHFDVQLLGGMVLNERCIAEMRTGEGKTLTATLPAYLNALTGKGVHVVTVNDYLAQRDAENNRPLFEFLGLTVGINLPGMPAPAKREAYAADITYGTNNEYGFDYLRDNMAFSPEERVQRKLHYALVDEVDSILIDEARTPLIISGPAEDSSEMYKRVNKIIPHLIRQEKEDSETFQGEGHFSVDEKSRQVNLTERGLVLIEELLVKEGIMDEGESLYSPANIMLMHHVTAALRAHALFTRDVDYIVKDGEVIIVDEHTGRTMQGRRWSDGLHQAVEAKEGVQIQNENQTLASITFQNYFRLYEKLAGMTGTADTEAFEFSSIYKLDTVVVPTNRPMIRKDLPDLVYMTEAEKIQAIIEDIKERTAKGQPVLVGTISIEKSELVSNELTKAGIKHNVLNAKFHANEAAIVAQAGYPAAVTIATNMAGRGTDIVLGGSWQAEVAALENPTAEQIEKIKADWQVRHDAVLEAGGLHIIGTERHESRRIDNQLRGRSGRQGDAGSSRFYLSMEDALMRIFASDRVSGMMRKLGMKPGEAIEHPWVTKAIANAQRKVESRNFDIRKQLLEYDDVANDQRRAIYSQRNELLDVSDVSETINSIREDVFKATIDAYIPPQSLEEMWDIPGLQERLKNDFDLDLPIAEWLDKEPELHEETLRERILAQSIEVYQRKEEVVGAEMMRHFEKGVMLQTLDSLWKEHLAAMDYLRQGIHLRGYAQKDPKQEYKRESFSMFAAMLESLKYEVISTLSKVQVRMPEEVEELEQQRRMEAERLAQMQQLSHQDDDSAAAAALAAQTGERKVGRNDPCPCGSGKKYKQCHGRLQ

[2] = target: T1, Ubiquitin-activating enzyme e1, putative (Leishmania donovani (strain BPK282A1)) (UniProt E9BSI1); assay: Leishmania donovani Ubiquitin Activating Enzyme (LdE1); assay type: functional; set-up: scale not given: direction of the effect not stated beside the values; conditions: 30 µM
T1 sequence (whole entry): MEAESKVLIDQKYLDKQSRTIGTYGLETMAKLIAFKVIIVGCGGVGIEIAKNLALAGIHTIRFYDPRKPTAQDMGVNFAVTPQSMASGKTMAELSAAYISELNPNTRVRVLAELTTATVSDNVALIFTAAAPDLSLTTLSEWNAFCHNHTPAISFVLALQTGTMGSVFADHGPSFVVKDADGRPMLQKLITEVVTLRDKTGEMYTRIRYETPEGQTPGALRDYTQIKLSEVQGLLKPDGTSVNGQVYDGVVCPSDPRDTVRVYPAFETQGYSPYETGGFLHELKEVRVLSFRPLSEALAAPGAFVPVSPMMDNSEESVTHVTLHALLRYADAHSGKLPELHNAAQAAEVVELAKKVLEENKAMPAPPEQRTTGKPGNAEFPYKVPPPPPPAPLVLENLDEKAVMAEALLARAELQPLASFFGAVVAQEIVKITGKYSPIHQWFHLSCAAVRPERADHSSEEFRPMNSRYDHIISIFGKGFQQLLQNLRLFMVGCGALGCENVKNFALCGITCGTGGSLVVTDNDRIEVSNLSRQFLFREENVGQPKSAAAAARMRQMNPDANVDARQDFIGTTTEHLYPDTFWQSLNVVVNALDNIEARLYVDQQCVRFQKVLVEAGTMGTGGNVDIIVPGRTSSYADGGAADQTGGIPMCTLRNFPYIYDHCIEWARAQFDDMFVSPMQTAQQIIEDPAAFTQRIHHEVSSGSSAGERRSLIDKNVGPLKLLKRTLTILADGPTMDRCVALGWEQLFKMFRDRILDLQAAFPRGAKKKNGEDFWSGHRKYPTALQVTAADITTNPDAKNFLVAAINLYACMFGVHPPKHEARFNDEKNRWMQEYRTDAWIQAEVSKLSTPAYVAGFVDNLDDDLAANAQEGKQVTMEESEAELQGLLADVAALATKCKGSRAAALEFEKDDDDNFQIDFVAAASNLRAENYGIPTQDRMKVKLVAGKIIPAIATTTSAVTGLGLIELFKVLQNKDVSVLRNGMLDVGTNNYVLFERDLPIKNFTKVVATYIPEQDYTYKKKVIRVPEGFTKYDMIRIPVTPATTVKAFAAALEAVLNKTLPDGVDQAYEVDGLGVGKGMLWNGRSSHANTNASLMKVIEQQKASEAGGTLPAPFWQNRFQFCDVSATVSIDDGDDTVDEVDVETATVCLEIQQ

[3] = target: T2, Aspartate--tRNA(Asp/Asn) ligase (Mycobacterium tuberculosis (strain ATCC 25618 / H37Rv)) (UniProt P9WFW3); assay: Assay for Asp RNA synthetase-1 from Mycobacterium tuberculosis; assay type: functional; set-up: scale not given: direction of the effect not stated beside the values; conditions: 30 µM; note: in the data most compounds retested in dose-response had high values
T2 sequence (whole entry): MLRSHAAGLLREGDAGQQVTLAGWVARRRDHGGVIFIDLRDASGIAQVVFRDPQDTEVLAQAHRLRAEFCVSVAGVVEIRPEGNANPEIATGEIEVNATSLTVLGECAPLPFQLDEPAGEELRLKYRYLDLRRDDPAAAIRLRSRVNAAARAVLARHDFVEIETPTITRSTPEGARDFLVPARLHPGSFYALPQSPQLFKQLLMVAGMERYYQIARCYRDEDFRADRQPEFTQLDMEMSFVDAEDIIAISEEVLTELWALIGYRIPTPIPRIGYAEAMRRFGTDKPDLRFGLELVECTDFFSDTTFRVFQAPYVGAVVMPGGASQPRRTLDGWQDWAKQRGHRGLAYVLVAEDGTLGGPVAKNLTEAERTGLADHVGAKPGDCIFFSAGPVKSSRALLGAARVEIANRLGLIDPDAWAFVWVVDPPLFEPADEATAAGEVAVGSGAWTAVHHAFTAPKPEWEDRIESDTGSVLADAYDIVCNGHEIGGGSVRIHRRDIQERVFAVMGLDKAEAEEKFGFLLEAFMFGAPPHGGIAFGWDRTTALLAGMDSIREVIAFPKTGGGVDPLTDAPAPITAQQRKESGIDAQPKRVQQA

[4] = target: AMP-activated protein kinase, AMPK (Homo sapiens) (UniProt P54646+O43741+P54619+Q9UGJ0+Q9Y478+Q13131+Q9UGI9); assay: AMP-dependent Kinase enzyme assay. An in vitro enzyme assay that detects ADP turnover that is directly proportional to AMPK activity. This uses naive AMPK that is activated during the assay with MK-8722; assay type: functional; set-up: scale not given: direction of the effect not stated beside the values; conditions: 30 µM
[5] = target: Sialic acid-binding Ig-like lectin 9 (Homo sapiens) (UniProt Q9Y336); assay: Hs-Siglec9 ALPHAscreen SOP 20170721; set-up: scale not given: direction of the effect not stated beside the values; conditions: 10 µM
Chain of Sialic acid-binding Ig-like lectin 9 (Homo sapiens) (Q9Y336 whole entry): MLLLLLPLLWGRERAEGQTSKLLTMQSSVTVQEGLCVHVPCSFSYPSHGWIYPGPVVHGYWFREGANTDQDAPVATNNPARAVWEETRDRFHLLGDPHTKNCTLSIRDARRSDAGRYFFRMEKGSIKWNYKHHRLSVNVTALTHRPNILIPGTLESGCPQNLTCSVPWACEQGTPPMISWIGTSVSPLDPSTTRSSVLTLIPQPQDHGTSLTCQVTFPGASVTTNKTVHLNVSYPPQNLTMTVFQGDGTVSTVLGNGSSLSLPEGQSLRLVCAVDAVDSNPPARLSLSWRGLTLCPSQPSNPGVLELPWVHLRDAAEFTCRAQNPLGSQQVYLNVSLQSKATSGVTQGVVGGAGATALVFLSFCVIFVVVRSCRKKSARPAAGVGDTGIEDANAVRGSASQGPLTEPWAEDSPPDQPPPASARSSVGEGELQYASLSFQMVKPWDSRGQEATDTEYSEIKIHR

Trypanosoma cruzi = assay: Trypanosoma cruzi phosphomannomutase and mannose-1-phosphate guanylyltransferase assay; assay type: functional; set-up: scale not given: direction of the effect not stated beside the values; conditions: 10 µM
[6] = target: T3, Arginase-2, mitochondrial (Homo sapiens) (UniProt P78540); assay: in vitro enzyme assay to detect the production of urea directly proportional to the activity of Arginase II; assay type: functional; set-up: scale not given: in the data most compounds retested in dose-response had high values
T3 sequence (whole entry): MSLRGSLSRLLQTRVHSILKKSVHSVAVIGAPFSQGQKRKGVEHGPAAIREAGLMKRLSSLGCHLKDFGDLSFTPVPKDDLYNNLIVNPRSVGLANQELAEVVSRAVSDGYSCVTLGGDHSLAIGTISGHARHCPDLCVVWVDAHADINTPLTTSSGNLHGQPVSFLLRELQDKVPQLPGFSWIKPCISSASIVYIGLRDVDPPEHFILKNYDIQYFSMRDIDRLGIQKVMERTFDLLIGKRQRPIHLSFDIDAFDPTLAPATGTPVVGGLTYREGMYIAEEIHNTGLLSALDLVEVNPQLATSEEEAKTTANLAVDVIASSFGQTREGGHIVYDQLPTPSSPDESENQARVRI

[7] = target: T4, Proteasome subunit beta (Trypanosoma cruzi) (UniProt O96673); assay: Trypanosoma cruzi proteasome chymotrypsin-like activity (TcProtChymo) assay.; assay type: functional; set-up: scale not given: in the data most compounds retested in dose-response had high values; conditions: 9.37 µM
T4 sequence (whole entry): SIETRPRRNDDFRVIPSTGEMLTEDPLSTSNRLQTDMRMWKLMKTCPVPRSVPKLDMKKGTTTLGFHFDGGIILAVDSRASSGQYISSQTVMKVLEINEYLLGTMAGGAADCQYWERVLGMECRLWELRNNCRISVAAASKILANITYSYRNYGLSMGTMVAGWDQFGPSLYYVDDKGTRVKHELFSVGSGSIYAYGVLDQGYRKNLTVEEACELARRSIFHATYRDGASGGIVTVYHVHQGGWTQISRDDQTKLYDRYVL

N/A = assay: Trypanosoma cruzi proteasome luciferase counter-screen; assay type: functional; set-up: scale not given: direction of the effect not stated beside the values; conditions: 9.37 µM
Homo sapiens = species: Homo sapiens; assay: To identify inhibition of the IFN signalling (Jak-Stat) pathway via expression of an eGFP reporter gene under the control of an IFN-stimulated response element (ISRE) containing MxA promoter.; assay type: functional; set-up: scale not given: direction of the effect not stated beside the values; conditions: 30 µM
[8] = target: Shiga toxin 2 (Escherichia coli O157:H7) (UniProt P09385+P09386); assay: E. coli 0.157:H7 Shiga Toxin SOP - stx2 screening assay; assay type: functional; set-up: scale not given: direction of the effect not stated beside the values; conditions: 30 µM
[9] = target: T5, Tyrosyl-tRNA synthetase, putative (Trypanosoma cruzi (strain CL Brener)) (UniProt Q4DSP6); assay: Trypanosoma cruzi tyrosyl tRNA synthetase (TcYRS) _High Tyrosine SOP; assay type: functional; set-up: scale not given: in the data most compounds retested in dose-response had high values; conditions: 30 µM
T5 sequence (whole entry): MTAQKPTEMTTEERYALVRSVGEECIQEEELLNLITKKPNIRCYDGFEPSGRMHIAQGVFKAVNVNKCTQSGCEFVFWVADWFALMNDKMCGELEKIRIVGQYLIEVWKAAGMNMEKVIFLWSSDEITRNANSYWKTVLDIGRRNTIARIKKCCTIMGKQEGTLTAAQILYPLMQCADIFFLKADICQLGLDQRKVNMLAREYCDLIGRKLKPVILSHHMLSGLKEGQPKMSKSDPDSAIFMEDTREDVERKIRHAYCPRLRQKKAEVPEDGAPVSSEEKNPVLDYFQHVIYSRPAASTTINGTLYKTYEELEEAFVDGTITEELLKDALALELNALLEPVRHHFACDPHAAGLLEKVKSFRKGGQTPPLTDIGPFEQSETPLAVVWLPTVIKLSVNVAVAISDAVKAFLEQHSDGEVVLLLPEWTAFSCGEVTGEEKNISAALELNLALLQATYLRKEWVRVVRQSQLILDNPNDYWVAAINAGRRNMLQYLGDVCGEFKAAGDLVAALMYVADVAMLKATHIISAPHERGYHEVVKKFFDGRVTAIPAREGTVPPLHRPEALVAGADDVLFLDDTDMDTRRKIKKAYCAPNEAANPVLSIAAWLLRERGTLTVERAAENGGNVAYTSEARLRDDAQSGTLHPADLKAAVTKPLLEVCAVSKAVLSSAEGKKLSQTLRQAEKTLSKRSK

[10] = target: T5, Tyrosyl-tRNA synthetase, putative (Trypanosoma cruzi (strain CL Brener)); assay: Trypanosoma cruzi tyrosyl tRNA synthetase (TcYRS) SOP; assay type: functional; set-up: scale not given: direction of the effect not stated beside the values; conditions: 30 µM
[11] = target: Chromo domain-containing protein 1 (Saccharomyces cerevisiae (strain ATCC 204508 / S288c) (Baker's yeast)) (UniProt P32657); assay: ScCHD-1 Enzyme Inhibition Assay; assay type: functional; set-up: scale not given: in the data most compounds retested in dose-response had high values; conditions: 30 µM
Chain of Chromo domain-containing protein 1 (Saccharomyces cerevisiae (strain ATCC 204508 / S288c) (Baker's yeast)) (P32657 whole entry, the tested form may be a part): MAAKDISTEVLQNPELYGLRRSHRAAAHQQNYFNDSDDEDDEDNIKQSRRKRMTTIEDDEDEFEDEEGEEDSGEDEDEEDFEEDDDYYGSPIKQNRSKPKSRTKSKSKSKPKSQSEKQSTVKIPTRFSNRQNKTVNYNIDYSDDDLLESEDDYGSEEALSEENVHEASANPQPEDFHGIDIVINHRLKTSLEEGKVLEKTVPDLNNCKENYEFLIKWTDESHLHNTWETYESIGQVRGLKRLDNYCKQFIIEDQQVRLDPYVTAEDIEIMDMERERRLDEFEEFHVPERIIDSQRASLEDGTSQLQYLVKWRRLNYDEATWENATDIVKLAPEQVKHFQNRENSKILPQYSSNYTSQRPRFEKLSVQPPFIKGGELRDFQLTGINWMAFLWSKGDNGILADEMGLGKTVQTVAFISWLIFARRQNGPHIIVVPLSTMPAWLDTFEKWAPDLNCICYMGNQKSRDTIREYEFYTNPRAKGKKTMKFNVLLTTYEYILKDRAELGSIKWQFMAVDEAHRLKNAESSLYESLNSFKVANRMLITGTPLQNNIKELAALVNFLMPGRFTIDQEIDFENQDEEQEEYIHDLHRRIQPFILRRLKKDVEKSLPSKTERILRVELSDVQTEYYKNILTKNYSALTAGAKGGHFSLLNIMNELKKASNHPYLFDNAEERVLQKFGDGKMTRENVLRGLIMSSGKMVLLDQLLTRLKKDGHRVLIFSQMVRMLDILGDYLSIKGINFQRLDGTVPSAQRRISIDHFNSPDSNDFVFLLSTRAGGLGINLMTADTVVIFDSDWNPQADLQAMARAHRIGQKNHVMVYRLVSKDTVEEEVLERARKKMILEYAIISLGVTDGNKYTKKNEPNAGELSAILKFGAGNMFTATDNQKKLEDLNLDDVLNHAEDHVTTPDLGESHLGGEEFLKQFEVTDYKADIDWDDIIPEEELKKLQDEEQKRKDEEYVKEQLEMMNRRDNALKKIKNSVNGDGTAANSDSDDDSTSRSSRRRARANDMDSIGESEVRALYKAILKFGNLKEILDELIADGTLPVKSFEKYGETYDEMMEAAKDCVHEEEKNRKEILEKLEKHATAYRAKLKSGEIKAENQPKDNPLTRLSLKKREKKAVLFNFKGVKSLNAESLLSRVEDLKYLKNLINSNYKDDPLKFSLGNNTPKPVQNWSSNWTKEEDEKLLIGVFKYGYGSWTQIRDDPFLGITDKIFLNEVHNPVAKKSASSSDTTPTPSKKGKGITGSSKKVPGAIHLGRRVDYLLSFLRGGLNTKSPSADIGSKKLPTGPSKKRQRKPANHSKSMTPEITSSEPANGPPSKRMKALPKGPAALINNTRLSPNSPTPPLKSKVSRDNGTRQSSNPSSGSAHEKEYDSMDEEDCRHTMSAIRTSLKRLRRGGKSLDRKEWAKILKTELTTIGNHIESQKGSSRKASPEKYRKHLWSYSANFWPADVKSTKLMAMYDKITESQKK

[12] = target: T6, Methionyl-tRNA synthetase, putative (Leishmania donovani (strain BPK282A1)) (UniProt E9BF75); assay: Leishmania donovani Methionine tRNA synthetase (LdMetRS):v7. Dose response assay; assay type: functional; set-up: conc 80 nM, time 150 minutes; conditions: MAX_EFFECT 6.666666667
T6 sequence (whole entry): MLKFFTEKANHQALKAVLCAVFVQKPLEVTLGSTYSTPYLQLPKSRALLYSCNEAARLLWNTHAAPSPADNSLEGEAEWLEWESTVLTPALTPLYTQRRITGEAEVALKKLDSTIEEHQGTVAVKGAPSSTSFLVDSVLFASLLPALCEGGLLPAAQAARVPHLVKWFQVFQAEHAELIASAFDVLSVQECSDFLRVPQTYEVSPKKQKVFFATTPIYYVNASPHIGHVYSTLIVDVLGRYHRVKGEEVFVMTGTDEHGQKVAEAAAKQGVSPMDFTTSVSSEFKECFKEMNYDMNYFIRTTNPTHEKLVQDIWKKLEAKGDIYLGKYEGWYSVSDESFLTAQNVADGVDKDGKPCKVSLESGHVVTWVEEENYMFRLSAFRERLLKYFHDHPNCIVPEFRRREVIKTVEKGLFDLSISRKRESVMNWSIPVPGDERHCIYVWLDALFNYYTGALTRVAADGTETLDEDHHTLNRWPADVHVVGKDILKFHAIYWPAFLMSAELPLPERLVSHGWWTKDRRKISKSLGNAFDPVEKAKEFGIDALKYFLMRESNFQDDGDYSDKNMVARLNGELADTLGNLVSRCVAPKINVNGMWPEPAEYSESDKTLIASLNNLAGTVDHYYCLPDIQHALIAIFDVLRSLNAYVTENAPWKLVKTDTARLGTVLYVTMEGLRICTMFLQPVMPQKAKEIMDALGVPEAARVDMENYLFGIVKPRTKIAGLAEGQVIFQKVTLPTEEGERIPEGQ

Structure (SMILES) | Percent Effect [1] [%] | Percent Effect [2] [%] | Percent Effect [3] [%] | Percent Effect [4] [%] | Percent Effect [5] [%] | Percent Effect (Trypanosoma cruzi) [%] | Percent Effect ([6]; 33.3 µM) [%] | Percent Effect [7] | Percent Effect (N/A) | Percent Effect (Homo sapiens) [%] | Percent Effect [8] [%] | Percent Effect [9] [%] | Percent Effect [10] [%] | Percent Effect [11] [%] | PXC50 [12] | Percent Effect ([6]; 30 µM) [%]
CC(C)=CCN1C[C@H]2CC[C@@H]1CN(C(=O)c1c[nH]c(=O)c(Cl)c1)C2 | -4.07 | 5.48 | 4.22 | 2.02 | 1.06 | -5.16 | -8.38 | 35.6% and 31.4% and 37.8% | 18.4% and 17.9% | 7.03 | -38 | 6.25 | 13.6 | -2.95 |  | 
Cn1cc(C(=O)Nc2ccccc2)c2ccccc21 |  |  |  |  |  |  |  |  |  |  |  |  |  |  | < 4 | 
O=C1CSC(c2ccc(O)c(Cl)c2)c2c(n(C3CCOCC3)[nH]c2=O)N1 (centres undefined) | -3.7 | 20 | -0.726 | 0.0426 | 4.6 | 2.36 | -14.3 | 8.87% |  | 8.4 | -12.7 | 9.52 | 17.9 | -15.1 |  | 4.87
